# Results filed as inconclusive are left out. Where a call stands in place of a potency, no number is given. Active and inactive are the calls of the source. The call rests on the fitted dose curve; in most records, active means well fitted cell-killing curve with a large enough effect; inconclusive means small, poorly fitted or top-dose-only effect; inactive means flat fitted curve, though single readings scatter.
# Assay: Cell Viability - LYMP2-024 (AID 988); further: nearly all actives have a fitted effect of over 60% in size
# Conditions: LYMP2-024 lymphoblastoid cell viability; series mostly up to 92.2 µM
# Excerpt: NIH Chemical Genomics Center [NCGC]
# NIH Molecular Libraries Screening Centers Network [MLSCN]
# National Institutes of Environmental Health Sciences [NIEHS]
# National Toxicology Program [NTP]
# We have developed a 1536-well cell-based assay for quantitative high throughput screening (qHTS) against a number of cell lines to determine in vitro cytotoxicity of small molecules. This particular assay uses a human lymphoblastoid cell line (LYMP2-024) purchased from Coriell Institute for Medical Research.
# NCGC Assay Protocol Summary:
# The CellTiter-Glo luminescent cell viability assay (Promega) is a homogeneous method to measure the number of viable cells in culture. The end point readout of this assay is based on quantitation of intracellular ATP, an indicator of metabolic activity, using the luciferase reaction. Luciferase catalyzes the oxidation of beetle Luciferin to oxyluciferin and light in the presence of ATP. The luminescent signal is proportional to amount of ATP present.
# Using the CellTiter-Glo luminescent cell viability assay, the amount of cellular ATP was measured in the lymphoblastoid cell line with complete culture medium following compound treatment for 24 hours. The assay was performed in opaque white Kalypsys 1536-well plates. In the screen, tetraoctylammonium bromide was used as positive control. Library compounds were measured for their ability to cause acute toxicity in the cell line, as reflected by a decrease in intracellular ATP levels, in a concentration-dependent manner. […] AC50 values were determined from concentration-response data modeled with the standard Hill equation.
# qHTS protocol for CellTiter Glo lymphoblastoid cellular assay
# [Step] [Parameter] [Value] [Description]
# 1. Reagent; 5 uL; 2500 lymphoblastoid cells/well
# 2. Time; 5 hr; 37 C incubation
# 4. Controls; 23 nL; Tetraoctylammonium bromide 6.4pM to 92 uM
# 5. Time; 24 hr; 37 C incubation
# 6. Reagent; 5 uL; CellTiter Glo reagent
# 7. Time; 30 min; Room Temperature
# 8. Detection; Luminescence; Viewlux plate reader
# Keywords: cell viability, cytotoxicity, lymphoblastoid cell line, luminescence, NTPHTS, NTPHTS_NCGC, NIEHS, DSSTox, MLSMR, MLSCN, NIH Roadmap, qHTS, NCGC
# Potency means the concentration at half of the fitted maximal effect.
row,SMILES,Potency
1,CC1=C(/C=C/C(C)=C/C=C/C(C)=C/C(=O)Nc2ccc(O)cc2)C(C)(C)CCC1,39.8 µM (active)
2,CCCCC1C(=O)N(c2ccccc2)N(c2ccccc2)C1=O,inactive
3,CC/C(=C(\c1ccccc1)c1ccc(OCCN(C)C)cc1)c1ccccc1,50.1 µM (active)
4,O=c1c(O)c(-c2ccc(O)cc2)oc2cc(O)cc(O)c12,inactive
5,CC(=O)O[C@]1(C(C)=O)CC[C@H]2[C@@H]3C=C(Cl)C4=CC(=O)[C@@H]5C[C@@H]5[C@]4(C)[C@H]3CC[C@@]21C,inactive
6,O=c1[nH]cnc2c1ncn2[C@H]1CC[C@@H](CO)O1,inactive
7,CCCNC(=O)NS(=O)(=O)c1ccc(Cl)cc1,inactive
8,O=c1c(-c2ccc(O)cc2)coc2cc(O)ccc12,inactive
9,CN(C)CCC(c1ccccc1)c1ccccn1 (centres undefined),inactive
10,CCn1cc(C(=O)O)c(=O)c2ccc(C)nc21,inactive
11,O=C(O)c1cc(O)c2c(c1)C(=O)c1cccc(O)c1C2=O,inactive
12,O=C(O)Cc1cccc2ccccc12,inactive
13,O=C1NC(=O)C(c2ccccc2)(c2ccccc2)N1,inactive
14,CC(=O)c1ccc(S(=O)(=O)NC(=O)NC2CCCCC2)cc1,inactive
